The values below come from PubChem BioAssay (Tox21).

The structures appear in SMILES notation. Values without a mark were called inactive. Results filed as inconclusive are left out. The source made the active and inactive calls. Unless noted, calls follow the shape of the dose curve; as a rule, active = well fitted curve in the direction sought with a large enough effect in the repeat runs; inconclusive = weak or mixed curves; inactive = no such curve, though single readings can be large; an effect the other way counts as inactive or inconclusive.

Experiment [1] is described as follows: qHTS assay to identify small molecule HDAC inhibitors - cell viability counter screen (AID 1259365). Also: series mostly up to about 92 µM; nearly all actives have a fitted effect of over 50% in size. The procedure, abridged:
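CellTiter-Glo luminescence (30 min, room temperature) reported viability after a 2 h compound exposure at 37 C. Cells: wild-type HCT-116, 1,500 per well, seeded the night before.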
A general note: qHTS replaces the single test concentration by a dilution series.

Experiment [2] in a line: qHTS assay to identify small molecule agonists of the sonic hedgehog signaling (Shh) pathway - cell viability counter screen (AID 1259366). Also: nearly all actives have a fitted effect of over 50% in size. Also: potency is read from the fitted curve at half-maximal effect. In short, it runs like this:
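Cytotoxicity counter screen: CellTiter-Fluor reagent added after 23 h compound exposure, then 1 h at 37C and fluorescence read. Cells were 3T3 Gli1-Luc, seeded 2,000 per well and dosed 4 h post-plating.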

Experiment [3] in a line: qHTS assay to identify small molecule antagonists of the sonic hedgehog signaling (Shh) pathway - cell viability counter screen (AID 1259367). Also: nearly all actives have a fitted effect of over 55% in size. Also: potency is read from the fitted curve at half-maximal effect. The procedure, abridged:
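Cytotoxicity was assessed in parallel with Shh reporter activity by measuring live-cell protease fluorescence (CellTiter-Fluor) in NIH/3T3 cells stably carrying Gli1-Luc, treated with compound under conditioned medium stimulation for 23 hr plus 1 hr reagent incubation.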

A short description of experiment [4]: qHTS assay to identify small molecule agonists of the sonic hedgehog signaling (Shh) pathway (AID 1259368; calls by dose curve;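 also: NIH/3T3-derived 3T3Gli1-Luc cells carrying a stable Gli1-driven firefly luciferase reporter; series mostly up to about 92 µM; nearly all actives have a fitted effect of over 15% in size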). The procedure, abridged:
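Stable NIH/3T3 Gli1-Luc reporter clone; 24 hr cpd exposure after a 4 hr settling period; luminescence endpoint.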

The nature of experiment [5]: qHTS assay to identify small molecule antagonists of the sonic hedgehog signaling (Shh) pathway (AID 1259369; calls by dose curve; also: nearly all actives have a fitted effect of over 45% in size; also: potency is read from the fitted curve at half-maximal effect). In short, it runs like this: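 Gli1 transcriptional reporter (firefly Luc) in NIH/3T3 background, conditioned-medium activated. 24hr exposure, luminescence endpoint.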
Experiment [6] deals with Estrogen receptor beta (Homo sapiens) (UniProt Q92731). As to the kind of experiment: qHTS assay to identify small molecule antagonists of the estrogen receptor beta (ER-beta) signaling pathway (AID 1259378; active = well fitted inhibition curve with a large enough effect in the signal ratio in the repeat runs, not every such curve was filed as active; the % refers to the signal ratio). In short, it runs like this:
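ER-beta-UAS-bla HEK293T (GripTite) cells in 2% charcoal-stripped FBS medium were preincubated 6 hr at 37C, dosed with compound, then stimulated with 1 nM E2 (final) for 16 hr; beta-lactamase reporter read by B/G FRET fluorescence after 2 hr substrate loading.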

A short description of experiment [7]: qHTS assay to identify small molecule agonists of the androgen receptor (AR) signaling pathway in the presence of an antagonist - cell viability counter screen (AID 1259379).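 Also: MDA-kb2 human breast cancer cells carrying an MMTV luciferase reporter; series mostly up to about 92 µM; nearly all actives have a fitted effect of over 25% in size.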 The procedure, abridged:
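Counter screen for cell viability run in parallel with the AR agonist-mode luciferase assay. MDA-kb2 cells were co-treated with nilutamide (3.0uM final) and compounds, then incubated 16 hr at 37C, and CellTiter-Fluor fluorescence was measured.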

Experiment [8] in a line: qHTS assay to identify small molecule agonists of the estrogen receptor beta (ER-beta) signaling pathway - cell viability counter screen (AID 1259380). Also: nearly all actives have a fitted effect of over 30% in size. In short, it runs like this: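 In this qHTS counter screen, HEK293T cells carrying an ER-beta/UAS beta-lactamase reporter, grown in 2% charcoal-stripped FBS, received compound for 16 hr; ATP-based CellTiter-Glo luminescence was then read after 30 min at room temperature.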

Experiment [9] has as its target Androgen receptor (Homo sapiens) (UniProt P10275). As to the kind of experiment: qHTS assay to identify small molecule agonists of the androgen receptor (AR) signaling pathway in the presence of an antagonist (AID 1259381; calls by dose curve; also: nearly all actives have a fitted effect of over 15% in size). The procedure, abridged: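 AR antagonist background: nilutamide 3.0uM final. Cell line: MDA-kb2, MMTV-driven luciferase, responsive to both AR and GR. Exposure 16hr, 37C, no CO2; ONE-Glo luminescence.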
% is scaled to controls: 0 for no effect and ±100 for the full control effect.

Sequence of Estrogen receptor beta (Homo sapiens) (Q92731 whole entry, looked up): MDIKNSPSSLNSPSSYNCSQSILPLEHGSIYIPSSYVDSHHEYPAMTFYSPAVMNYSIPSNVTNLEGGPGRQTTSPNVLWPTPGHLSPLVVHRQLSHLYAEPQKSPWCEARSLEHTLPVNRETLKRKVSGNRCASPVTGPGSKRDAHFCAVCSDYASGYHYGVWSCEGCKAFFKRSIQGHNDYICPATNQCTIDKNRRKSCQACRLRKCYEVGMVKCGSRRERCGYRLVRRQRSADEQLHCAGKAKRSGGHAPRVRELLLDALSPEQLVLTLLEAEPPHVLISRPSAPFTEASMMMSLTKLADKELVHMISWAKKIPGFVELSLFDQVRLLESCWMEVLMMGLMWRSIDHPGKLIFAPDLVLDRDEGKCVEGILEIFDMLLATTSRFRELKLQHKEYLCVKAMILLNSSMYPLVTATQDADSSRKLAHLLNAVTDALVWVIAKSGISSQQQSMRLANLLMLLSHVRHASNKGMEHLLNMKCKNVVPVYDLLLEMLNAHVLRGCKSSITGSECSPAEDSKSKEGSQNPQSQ
Sequence of Androgen receptor (Homo sapiens) (P10275 whole entry, looked up): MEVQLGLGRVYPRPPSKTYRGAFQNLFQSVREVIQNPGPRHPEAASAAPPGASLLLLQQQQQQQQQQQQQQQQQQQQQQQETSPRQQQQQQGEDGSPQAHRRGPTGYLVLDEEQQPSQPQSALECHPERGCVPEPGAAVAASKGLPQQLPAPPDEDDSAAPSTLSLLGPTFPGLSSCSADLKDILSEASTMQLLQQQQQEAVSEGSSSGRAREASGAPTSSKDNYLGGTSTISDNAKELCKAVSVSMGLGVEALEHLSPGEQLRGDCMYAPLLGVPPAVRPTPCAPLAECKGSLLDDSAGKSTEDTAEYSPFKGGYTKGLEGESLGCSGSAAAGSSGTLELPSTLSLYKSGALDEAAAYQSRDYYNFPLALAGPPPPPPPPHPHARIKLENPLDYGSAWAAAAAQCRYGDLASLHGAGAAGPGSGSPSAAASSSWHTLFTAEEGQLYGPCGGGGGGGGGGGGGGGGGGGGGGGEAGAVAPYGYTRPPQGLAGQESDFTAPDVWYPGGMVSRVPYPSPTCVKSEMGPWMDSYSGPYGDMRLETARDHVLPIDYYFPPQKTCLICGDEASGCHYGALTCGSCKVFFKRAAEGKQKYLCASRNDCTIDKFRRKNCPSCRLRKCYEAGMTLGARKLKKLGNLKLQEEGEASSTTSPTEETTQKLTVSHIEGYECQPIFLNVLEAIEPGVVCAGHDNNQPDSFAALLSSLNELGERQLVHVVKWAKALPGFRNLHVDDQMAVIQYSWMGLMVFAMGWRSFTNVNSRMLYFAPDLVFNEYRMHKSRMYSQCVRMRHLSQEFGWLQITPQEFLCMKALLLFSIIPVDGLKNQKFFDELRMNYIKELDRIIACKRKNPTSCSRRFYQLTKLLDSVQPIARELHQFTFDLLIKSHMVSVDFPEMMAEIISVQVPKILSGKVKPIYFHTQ

Turning to `CCC(=O)OCCC(C)CCC=C(C)C` (configuration not stated), the result in [1], in [4], in [6] and in experiment [8] was inactive. In addition, the Potency result in [2], in [3], in experiment [5] and in experiment [7] was “inactive” throughout.
As for `O=C(O)c1c(Cl)ccc(Cl)c1Cl`, the result in experiment [1] and in experiment [4] was inactive. Also, the Potency entry in experiment [2], in experiment [3], in [5] and in experiment [7] was “inactive” in each case.
For the compound `CCCCC(=O)N(C)C`, the compound was called inactive in [1], in [4], in experiment [6] and in experiment [8]. Also, the Potency result in [2], in [3], in [5] and in [7] was “inactive” each time.
On to `C=C[C@@H](C)CCC=C(C)C`, for which the result in experiment [1], in experiment [4], in experiment [6] and in [8] was inactive. Besides, the Potency entry in [2], in experiment [3], in experiment [5] and in experiment [7] was “inactive” in each case.
`CCCCCCCCCCCCOC(C)=O`: the call in experiment [1], in [4], in [6] and in [8] was inactive. For the same compound, the Potency entry in experiment [2], in [3], in experiment [5] and in experiment [7] was “inactive” throughout.
As for `C=CCOc1c(Br)cc(C(C)(C)c2cc(Br)c(OCC=C)c(Br)c2)cc1Br`, the compound was called inactive in experiment [1], in experiment [4], in experiment [6] and in [8]. Further, the Potency result in experiment [2], in experiment [3], in experiment [5] and in [7] was “inactive” in each case.
Take `O=S(=O)(O)CCO`: the compound was called inactive in experiment [1], in experiment [4], in experiment [6] and in experiment [8]. Moreover, the Potency result in [2], in [3], in experiment [5] and in experiment [7] was “inactive” throughout.
Regarding `CC(C)C(=O)c1ccccc1`, the outcome in experiment [1], in experiment [4], in [6] and in experiment [8] was inactive. Further, the Potency result in experiment [2], in experiment [3], in experiment [5] and in experiment [7] was “inactive” each time.
With `O=S1(=O)CCCC1`, the call in experiment [1], in experiment [4], in experiment [6] and in experiment [8] was inactive. Also, the Potency entry in experiment [2], in [3], in experiment [5] and in [7] was “inactive” each time.
For the compound `CC1=CC[C@H](CC=O)C1(C)C`, the result in [1], in experiment [4], in experiment [6] and in [8] was inactive. The Potency entry in experiment [2], in experiment [3], in experiment [5] and in [7] was “inactive” each time.
Consider `CCc1nccnc1C`, for which the compound was classed as inactive in [1], in experiment [4], in experiment [6] and in [8]. Besides, the Potency result in [2], in experiment [3], in [5] and in experiment [7] was “inactive” throughout.
In the case of `Oc1ccccc1Cc1ccccc1O`, the compound was called inactive in experiment [1] and in experiment [4]. The Potency entry in experiment [2], in experiment [3] and in [7] was “inactive” each time. For the same compound, the Potency in experiment [5] is 30.6 µM (active).
In the case of `CCOC(=O)OCC/C(SC(=O)OCC)=C(\C)N(C=O)Cc1cnc(C)nc1N`, the result in [1], in experiment [4], in experiment [6] and in experiment [8] was inactive. Moreover, the Potency entry in [2], in experiment [3], in [5] and in experiment [7] was “inactive” in each case.
In the case of `Nc1c(NC/C=C\COc2cc(CN3CCCCC3)ccn2)c(=O)c1=O`, the activity change, negative = cytotoxicity is 4.37% [at 19 µM] in [1] and -0.565% [at 19 µM] in [7]. Further, the Potency in experiment [2] and in experiment [3] was 5.17 µM (active) each time. Moreover, in experiment [4], the activity change was -1% [at 18.9 µM]. Also, the activity change, negative = inhibition in experiment [5] is 0.103% [at 19 µM].
In the case of `NS(=O)(=O)c1cc2c(cc1Cl)NC(C(Cl)Cl)NS2(=O)=O` (configuration not stated), the compound was classed as inactive in experiment [1], in [4], in [6] and in experiment [8]. The Potency entry in experiment [2], in experiment [3], in experiment [5] and in [7] was “inactive” each time.
`Cc1cccc(C(=O)O)c1[N+](=O)[O-]`: the compound was called inactive in experiment [1], in [4] and in experiment [6]. In addition, the Potency entry in [2], in [3], in experiment [5] and in [7] was “inactive” throughout.
`O=C1NC2NC(=O)NC2N1` (configuration not stated): the compound was called inactive in experiment [1], in [4], in experiment [6] and in experiment [8]. In addition, the Potency entry in [2], in experiment [3], in experiment [5] and in experiment [7] was “inactive” in each case.
`O=CN1CCOCC1`: the outcome in experiment [1], in experiment [4], in experiment [6] and in experiment [9] was inactive. Moreover, the Potency result in [2], in experiment [3], in [5] and in experiment [7] was “inactive” in each case.
Consider `Cc1nc(C)nc(N2C[C@@H](C)N(c3ccnc([C@@H](C)O)n3)[C@@H](C)C2)n1`, for which the compound was classed as inactive in experiment [1] and in experiment [4]. For the same compound, the Potency result in experiment [2], in [3], in experiment [5] and in experiment [7] was “inactive” each time.
As for `CC(=O)c1ccc2c(c1)CCCC2`, the call in [1], in [4], in experiment [6] and in [8] was inactive. Further, the Potency result in experiment [2], in experiment [3], in [5] and in experiment [7] was “inactive” in each case.
Turning to `CC(=O)OCC(=O)[C@@]1(O)[C@H](OC(C)=O)C[C@H]2[C@@H]3CCC4=CC(=O)C=C[C@]4(C)[C@@]3(F)[C@@H](O)C[C@@]21C`, the result in experiment [1] and in experiment [4] was inactive. The Potency result in experiment [2], in [3], in experiment [5] and in experiment [7] was “inactive” each time.
`O=C1OC(=O)c2cc(Oc3ccc4c(c3)C(=O)OC4=O)ccc21`: the call in experiment [1], in experiment [4], in [6], in experiment [8] and in experiment [9] was inactive. Also, the Potency result in experiment [2], in [3], in experiment [5] and in [7] was “inactive” in each case.
In the case of `CCCCCC1CCCC(=O)O1` (configuration not stated), the compound was classed as inactive in [1], in experiment [4], in experiment [6] and in [8]. Besides, the Potency entry in [2], in [3], in experiment [5] and in experiment [7] was “inactive” in each case.
In the case of `COc1cccc2sc(N)nc12`, the result in experiment [1], in [4], in experiment [6] and in experiment [9] was inactive. For the same compound, the Potency entry in experiment [2], in experiment [3] and in [7] was “inactive” throughout. Moreover, the Potency in experiment [5] was 24.5 µM (active).
Consider `CCNC(=O)/C=C/c1cccc(Br)c1`, for which the call in experiment [1], in [4], in [6], in [8] and in [9] was inactive. In addition, the Potency result in experiment [2], in experiment [3], in [5] and in experiment [7] was “inactive” throughout.
As to `CN(C)CCOCCN(C)CCO`, the outcome in [1] and in experiment [4] was inactive. Besides, the Potency result in [2], in experiment [3], in experiment [5] and in experiment [7] was “inactive” each time.
Turning to `NC(Cc1c[nH]c2ccccc12)C(=O)O` (configuration not stated), the compound was called inactive in experiment [1] and in [4]. Moreover, the Potency result in [2], in [3], in experiment [5] and in experiment [7] was “inactive” in each case.
On to `CN[C@@H]1[C@@H](O)[C@@H](O[C@@H]2[C@H](O)[C@H](O[C@H]3OC(CN)=CC[C@H]3N)[C@@H](N)C[C@H]2N)OCC1(C)O` (some centres not stated), for which the result in experiment [1] and in experiment [4] was inactive. Moreover, the Potency entry in experiment [2], in [3], in experiment [5] and in [7] was “inactive” throughout.
On to `C[C@H]1O[C@H](O[C@H]2[C@H](O)[C@@H](O)[C@@H](O[C@H]3[C@H](O)[C@@H](O)[C@H](O)O[C@@H]3CO)O[C@@H]2CO)[C@H](O)[C@@H](O)[C@@H]1N[C@H]1C=C(CO)[C@@H](O)[C@H](O)[C@H]1O`, for which the compound was classed as inactive in experiment [1], in [4] and in experiment [6]. The Potency entry in experiment [2], in experiment [3], in [5] and in experiment [7] was “inactive” each time.
For `CCOC(=O)CCCCCCCCC(=O)OCC`, the compound was classed as inactive in experiment [1], in experiment [4], in experiment [6] and in experiment [8]. Further, the Potency entry in experiment [2], in experiment [3], in experiment [5] and in [7] was “inactive” throughout.
For the compound `Cc1cccc(Nc2ccncc2S(=O)(=O)NC(=O)NC(C)C)c1`, the compound was classed as inactive in [1], in experiment [4], in experiment [6] and in experiment [8]. For the same compound, the Potency entry in [2], in experiment [3], in experiment [5] and in [7] was “inactive” each time.
